Measured values taken from PubChem BioAssay (EPA / NIEHS).
Several values for one entry are separate records, joined by “and”; a condition that tells them apart may be missing. Identical values can stand only once. Inconclusive results are not listed. Activity calls are given as the source filed them. How the source made its calls, unless noted: active means hit-call score of the fitted dose curve at least 0.9, where 1 is the maximum; inconclusive means response in the unintended direction; inactive means score below 0.9.

Legend:
[1] = target: Retinoic acid receptor RXR-alpha (Homo sapiens) (UniProt P19793); assay: OT_NURR1_NURR1RXRa_1440: Odyssey Thera (OT) 24-hour HEK293T Protein Complementation Assay for Nurr1/retinoid X receptor (RXR) (AID 2283386)
Retinoic acid receptor RXR-alpha (Homo sapiens), sequence (P19793 whole entry, looked up, the tested form may be a part): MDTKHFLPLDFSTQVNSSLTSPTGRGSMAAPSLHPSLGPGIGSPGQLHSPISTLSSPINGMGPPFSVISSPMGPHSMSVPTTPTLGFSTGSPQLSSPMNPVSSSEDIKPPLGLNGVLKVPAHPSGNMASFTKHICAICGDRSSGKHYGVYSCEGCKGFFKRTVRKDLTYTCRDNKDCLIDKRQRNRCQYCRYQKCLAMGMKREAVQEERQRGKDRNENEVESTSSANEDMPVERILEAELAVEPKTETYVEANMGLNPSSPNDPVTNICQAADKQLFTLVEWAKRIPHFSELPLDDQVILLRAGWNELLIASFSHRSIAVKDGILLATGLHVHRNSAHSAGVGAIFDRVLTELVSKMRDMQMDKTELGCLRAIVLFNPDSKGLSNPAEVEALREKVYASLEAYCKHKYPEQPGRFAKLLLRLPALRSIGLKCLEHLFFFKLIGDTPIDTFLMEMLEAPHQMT
In short: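 Interaction of Nurr1 with RXRα brings fused reporter fragments together in human HEK293T cells, restoring a functional reporter. Fluorescence intensity is measured 24 h after chemical treatment, and values are analysed in the positive direction against DMSO.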

[2] = target: Peroxisome proliferator-activated receptor gamma (Homo sapiens) (UniProt P37231); assay: OT_PPARg_PPARgSRC1_0480: Odyssey Thera (OT) 8-hour Protein-Complementation Assay for Peroxisome Proliferator-activated Receptor Gamma / SRC-1 Co-activator (AID 2283387)
Peroxisome proliferator-activated receptor gamma (Homo sapiens), sequence (P37231 whole entry, looked up, the tested form may be a part): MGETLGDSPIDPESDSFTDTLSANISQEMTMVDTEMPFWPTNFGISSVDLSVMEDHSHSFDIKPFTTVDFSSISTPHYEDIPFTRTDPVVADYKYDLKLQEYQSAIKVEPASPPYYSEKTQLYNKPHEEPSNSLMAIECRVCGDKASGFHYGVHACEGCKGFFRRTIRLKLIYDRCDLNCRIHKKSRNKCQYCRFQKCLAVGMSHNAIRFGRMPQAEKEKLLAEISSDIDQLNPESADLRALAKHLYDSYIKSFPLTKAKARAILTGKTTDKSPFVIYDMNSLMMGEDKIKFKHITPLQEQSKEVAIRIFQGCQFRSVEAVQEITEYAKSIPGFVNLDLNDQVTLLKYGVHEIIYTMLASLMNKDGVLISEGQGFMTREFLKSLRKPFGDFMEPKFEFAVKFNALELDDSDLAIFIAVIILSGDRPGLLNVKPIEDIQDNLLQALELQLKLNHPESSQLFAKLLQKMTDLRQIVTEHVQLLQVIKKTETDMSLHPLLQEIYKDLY
In short: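 HEK293T transiently transfected with PPARg and SRC-1 fused to Venus YFP fragments, compounds 8 h at 37C. Fixed, Draq5-stained cells imaged; nuclear/cytoplasmic 488 nm fluorescence ratio over at least 350 cells per image; gain fitted versus DMSO.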

[3] = target: Peroxisome proliferator-activated receptor gamma (Homo sapiens) (UniProt P37231); assay: OT_PPARg_PPARgSRC1_1440: Odyssey Thera (OT) 24-hour Protein-Complementation Assay for Peroxisome Proliferator-activated Receptor Gamma/ SRC-1 Co-activator (AID 2283388)
In short: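 HEK293T cells transiently transfected with PPARg and SRC-1 fused via (Gly4Ser)2 linker to split Venus YFP fragments (IFP1/IFP2) were dosed 24 h; fixed, Draq5-stained, imaged at 488/635 nm; nuclear/cytoplasmic fluorescence ratio scored versus DMSO baseline, gain-of-signal.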

[4] = CEETOX_H295R_11DCORT: CeeTox H295R High-throughput Steroidogenesis Assay for 11-Deoxycortisol (11DCORT) (AID 2283432; active means hit-call score of the fitted dose curve at least 0.9, where 1 is the maximum; inactive means score below 0.9;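 on AC50: human adrenal H295R cells prestimulated with 10 µM forskolin for 48 h; 11-deoxycortisol secreted into the medium measured by LC-MS/MS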); details: actives raise or lower the signal
In short: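 H295R cells prestimulated 48 h with 10 uM forskolin, then exposed 48 h to chemical in 0.1% DMSO. 11-Deoxycortisol in medium quantified by HPLC-MS/MS after MTBE extraction; bidirectional fit versus DMSO. MTT viability read in same wells.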

[5] = CEETOX_H295R_OHPREG: CeeTox H295R High-throughput Steroidogenesis Assay for OH-Pregnenolone (OHPREG) (AID 2283434; active means hit-call score of the fitted dose curve at least 0.9, where 1 is the maximum; inactive means score below 0.9); details: actives raise or lower the signal
In short: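 Hormone levels in spent medium were measured by tandem mass spectrometry following liquid-liquid extraction. Cells (H295R) had been forskolin-stimulated (10 uM, 48 h) before a 48 h chemical exposure at 0.1% DMSO, with activity fitted in both directions against DMSO.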

[6] = CEETOX_H295R_OHPROG: CeeTox H295R High-throughput Steroidogenesis Assay for OH-Progesterone (OHPROG) (AID 2283435; active means hit-call score of the fitted dose curve at least 0.9, where 1 is the maximum; inactive means score below 0.9;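 on AC50: human adrenal H295R cells primed 48 h with 10 µM forskolin; 17alpha-hydroxyprogesterone secreted into medium measured by HPLC-MS/MS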); details: actives raise or lower the signal
In short: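 H295R, 10 uM forskolin prestim 48 h; cmpd in 0.1% DMSO 48 h; medium MTBE-extracted, HPLC-MS/MS for OH-progesterone; 7-pt std curve; bidirectional fit vs DMSO; MTT viability, chemicals diluted until viability >/=70%.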

[7] = CEETOX_H295R_ANDR: CeeTox H295R High-throughput Steroidogenesis Assay for Androstenedione (ANDR) (AID 2283436; active means hit-call score of the fitted dose curve at least 0.9, where 1 is the maximum; inactive means score below 0.9;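 further: human H295R adrenal cells exposed for 48 h with androstenedione measured in medium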); details: actives raise or lower the signal
Procedure: CEETOX_H295R is a cell-based, multiplexed-readout assay that uses H295R, a human adrenal gland cell line, with measurements taken at 48 hours after chemical dosing in a 96-well plate.CEETOX_H295R_ANDR is one of 23 assay component(s) measured or calculated from the CEETOX_H295R assay. It is designed to make measurements of hormone induction, a form of inducible reporter, as detected with absorbance signals by HPLC-MS-MS technology.Data from the assay component CEETOX_H295R_ANDR was analyzed into 1 assay endpoint. This assay endpoint, CEETOX_H295R_ANDR, was analyzed with bidirectional fitting relative to DMSO as the negative control and baseline of activity. […] To generalize the intended target to other relatable targets, this assay endpoint is annotated to the steroid hormone intended target family, where the subfamily is androgens.
Cell culture and media preparation procedures were conducted in accordance with OECD Test No. 456 guidelines, with minor modifications. H295R cells (ATCC CRL-2128) were expanded for 5 passages and frozen in batches in liquid nitrogen. Prior to the steroidogenesis assay, H295R cells were thawed and passed at least 4 times. The maximum passage was 10. Cells were maintained in a 1:1 mixture of DMEM/F12 supplemented with 5ml/L ITS+ Premix (BD Bioscience) and 12.5 ml/L Nu-Serum (BD Bioscience). After seeding cells into 96-well plates at 50-60% confluency, cells were allowed to adhere overnight. […] Test chemicals were incubated for 48 hours, then the medium was removed and split into 2 vials containing approximately 75uL each, and stored at -80 C prior to hormone analysis. For steroid quantification, media samples were shipped to OpAns, LLC (Durham, NC) on dry ice, and samples were thawed to room temperature prior to liquid-liquid extraction. Steroid hormones were extracted from media samples using methyl tertbutyl ether (MTBE). An extra derivatization with dansyl chloride was included for estrogen (estrone and estradiol) detection only. Steroid hormones were separated by HPLC, eluted using a reverse phase C18 gradient with electrospray positive ionization, followed by quantification by tandem mass spectrometry (MS/MS). Data were acquired on a MassHunter Workstation Acquisition version B03.01 (Agilent Technologies, Inc.) and processed using MassHunter Quantitative Analysis for QQQ. Accuracy was determined for each hormone analyte from 3 standards to determine upper and lower limits of quantification (ULOQ and LLOQ, respectively) using a 7-point standard curve. Precision and accuracy of the extraction and quantification methods were calculated as the percent relative standard deviation (%RSD) of the spiked standards and percent spiked standard recovered, respectively. […] Test medium was removed following chemical exposure, and cell viability was evaluated in the same wells by MTT. MTT procedures were as follows: after removal of test medium, 500 uL of 0.5 mg/ml of 3-[4,5-dimethylthiazol-2-y]2,5-diphenyltetrazoliumbromide solution was added to the cells. Following a 4-hour incubation at 37 C and 5% CO2 to allow formazan-crystal formation, the MTT solution was removed and blue formazan salt crystals were solubilized using 500uL anhydrous isopropanol with shaking for 20 minutes. Absorbance was read at 570 and 650nm using a Packard Fusion microplate reader. Background correction of absorbance units was used to determine percent change relative to controls. […] When a test chemical reduced cell viability to 20% - 70%, the test chemical was diluted 10-fold and re-evaluated, but if cell viability was <20%, then the test chemical was diluted 100-fold and re-evaluated. Test chemical dilutions were made until cell viability was >/=70%. MTT assays were also conducted for duplicates of all concentrations of chemicals tested in concentration-response studies.

[8] = CEETOX_H295R_CORTIC: CeeTox H295R High-throughput Steroidogenesis Assay for Corticosterone (CORTIC) (AID 2283437; active means hit-call score of the fitted dose curve at least 0.9, where 1 is the maximum; inactive means score below 0.9;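 further: corticosterone secreted into medium quantified by mass spectrometry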); details: actives raise or lower the signal
In short: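 Corticosterone secreted into medium is measured by reverse-phase HPLC with tandem MS following liquid-liquid extraction. Cells are forskolin-stimulated (10 uM, 48 h) before 48 h test exposure; activity fitted in both directions against DMSO.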

[9] = CEETOX_H295R_CORTISOL: CeeTox H295R High-throughput Steroidogenesis Assay for Cortisol (AID 2283438; active means hit-call score of the fitted dose curve at least 0.9, where 1 is the maximum; inactive means score below 0.9;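 further: cortisol secreted into medium quantified by LC-MS/MS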); details: actives raise or lower the signal
In short: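 Forskolin 10 uM 48 h prestim → test cmpd in DMSO (0.1% final) 48 h → medium MTBE-extracted → LC-MS/MS cortisol vs 7-pt std curve. Gain/loss of signal fitted vs DMSO. MTT viability in same wells.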

[10] = CEETOX_H295R_DOC: CeeTox H295R High-throughput Steroidogenesis Assay for DOC (AID 2283439; active means hit-call score of the fitted dose curve at least 0.9, where 1 is the maximum; inactive means score below 0.9); details: actives raise or lower the signal
In short: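 Readout: 11-deoxycorticosterone in culture medium by reverse-phase C18 HPLC with ESI+ tandem MS after MTBE extraction. Cells: H295R, forskolin-primed (10 uM, 48 h), chemical-treated 48 h; DMSO 0.1% final. Activity fitted bidirectionally versus DMSO.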

CNC(=O)Oc1cccc2c1OC(C)(C)C2
outcome [1]: inactive
outcome [2]: inactive
outcome [3]: inactive
outcome [4]: inactive
outcome [5]: inactive
outcome [6]: inactive
outcome [7]: inactive
outcome [8]: inactive
outcome [9]: inactive
outcome [10]: inactive

Nc1ccc(Cc2ccc(N)cc2)cc1
outcome [1]: inactive
outcome [2]: inactive
outcome [3]: inactive
AC50 [4]: 40.3 µM (active)
AC50 [5]: 4.31 µM (active)
AC50 [6]: 4.68 µM (active)
outcome [8]: inactive
AC50 [9]: 24 µM (active)
AC50 [10]: 65.5 µM (active)

C[N+](C)(C)CC1CO1 (configuration not stated)
outcome [1]: inactive
outcome [2]: inactive
outcome [3]: inactive

CCCCCCCCn1sccc1=O
AC50 [1]: 12 µM (active)
outcome [2]: inactive
outcome [3]: inactive

Clc1ccccc1Cl
outcome [1]: inactive
outcome [2]: inactive
outcome [3]: inactive

OCCOCCO
outcome [1]: inactive
outcome [2]: inactive
outcome [3]: inactive

CS(=O)(=O)NC(=O)c1cc(Oc2ccc(C(F)(F)F)cc2Cl)ccc1[N+](=O)[O-]
outcome [1]: inactive
outcome [2]: inactive
outcome [3]: inactive

COC(=O)c1ccccc1N
outcome [1]: inactive
outcome [2]: inactive
outcome [3]: inactive

OCCCl
outcome [1]: inactive
outcome [2]: inactive
outcome [3]: inactive

CC(C)(O)c1cnn2c(-c3ccc(F)c(-c4c(F)cccc4C#N)c3)cnc2n1
AC50 [1]: 86.8 µM (active) and 75.3 µM (active)
AC50 [2]: 92.9 µM (active) and 93.2 µM (active)
AC50 [3]: 92.9 µM (active) and 79.4 µM (active)
outcome [4]: inactive
outcome [5]: inactive
AC50 [6]: 0.408 µM (active)
outcome [7]: inactive
outcome [8]: inactive
outcome [9]: inactive
outcome [10]: inactive

C1=Cc2cccc3cccc1c23
outcome [1]: inactive
outcome [2]: inactive
outcome [3]: inactive

O=C1CCCO1
outcome [2]: inactive
outcome [3]: inactive

CCC(C)c1ccc(O)cc1 (configuration not stated)
outcome [1]: inactive
outcome [4]: inactive
outcome [5]: inactive
AC50 [6]: 22.5 µM (active)
outcome [8]: inactive
outcome [9]: inactive
outcome [10]: inactive

O=P(OCCCl)(OCCCl)OCCCl
outcome [1]: inactive
outcome [2]: inactive
outcome [3]: inactive
outcome [4]: inactive
outcome [5]: inactive
outcome [6]: inactive
outcome [8]: inactive
outcome [9]: inactive
outcome [10]: inactive

Cc1ccc(N)c(N)c1
outcome [1]: inactive
outcome [4]: inactive
outcome [5]: inactive
outcome [8]: inactive
outcome [9]: inactive
outcome [10]: inactive

N#CC(Br)Br
outcome [2]: inactive
outcome [3]: inactive

COP(=S)(OC)SCN1C(=O)c2ccccc2C1=O
outcome [2]: inactive
outcome [3]: inactive
outcome [4]: inactive
outcome [5]: inactive
outcome [6]: inactive
outcome [8]: inactive
outcome [9]: inactive
outcome [10]: inactive
